# Test results: PubChem BioAssay (NCATS)
# Records with an inconclusive call do not appear. Entries that show only a call come without a potency. Unmarked numbers belong to inactive results. The source made the active and inactive calls. Calls come from the whole dose curve; as a rule, active = well fitted curve in the direction sought with a large enough effect; inconclusive = small, poorly fitted or top-dose-only effect, or another doubt; inactive = no such curve, though single readings can be large; an effect the other way counts as inactive or inconclusive.
# What was measured:
# [1] = biological target: Cellular tumor antigen p53 (Homo sapiens) (UniProt P04637); assay: Primary qHTS for small molecule compounds that upregulate eGFP-tagged delta133p53alpha (in N-terminal) cells. (AID 2060322); conditions: NCI-H358 eGFP-delta133p53alpha fluorescence, 24 h; activation: stronger effect = higher value; note: nearly all actives have a fitted effect of over 75% in size; note: potency is the fitted concentration of half-maximal effect;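 for activation: cells pre-induced with doxycycline then dosed without doxycycline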
# Chain of Cellular tumor antigen p53 (Homo sapiens) (P04637 whole entry, looked up): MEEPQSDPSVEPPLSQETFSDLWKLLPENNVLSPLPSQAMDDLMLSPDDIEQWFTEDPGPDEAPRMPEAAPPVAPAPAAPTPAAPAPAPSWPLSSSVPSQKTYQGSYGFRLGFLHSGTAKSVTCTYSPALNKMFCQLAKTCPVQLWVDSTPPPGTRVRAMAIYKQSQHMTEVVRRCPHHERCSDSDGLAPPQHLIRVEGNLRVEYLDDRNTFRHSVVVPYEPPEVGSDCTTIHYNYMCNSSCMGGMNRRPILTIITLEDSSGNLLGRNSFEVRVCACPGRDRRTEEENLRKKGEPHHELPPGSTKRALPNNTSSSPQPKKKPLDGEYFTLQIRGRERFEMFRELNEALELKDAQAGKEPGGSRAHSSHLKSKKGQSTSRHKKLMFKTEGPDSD
# Summary of the method: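 NCI-H358 cells pre-induced 24 h with 10 ng/ml doxycycline for eGFP-delta133p53alpha, plated dox-free and exposed 24 h at 37C to titrated compounds. Fixed, Hoechst-stained; gated GFP peak intensity by laser scanning cytometry, normalized to DMSO (0%) and 57.5 uM 5-azacytidine (100%).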
# [2] = biological target: Aldehyde dehydrogenase, mitochondrial (Homo sapiens) (UniProt P05091); assay: qHTS for Inhibitors of the Aldehyde Dehydrogenase Family (ALDH2) Primary screen (AID 2061308); conditions: ALDH2 enzyme inhibition qHTS, 1536-well; series mostly up to 56 µM; note: nearly all actives have a fitted effect of over 55% in size
# [3] = biological target: Retinaldehyde dehydrogenase 3 (Homo sapiens) (UniProt P47895); assay: qHTS for Inhibitors of the Aldehyde Dehydrogenase Family (ALDH1A3) Primary screen (AID 2061315); conditions: ALDH inhibition qHTS; series mostly up to 56 µM
Compound,activation [1] [%],Potency [2],Potency [3],Potency [1],"activity change, negative = inhibition [2]","activity change, negative = inhibition [3]"
CCC(NC(=O)CC(NC(=O)C(CO)NC(=O)C(CC)NC(=O)c1ccc[nH]1)c1ccccc1)C(=O)O (stereo not given),23.7,inactive,inactive,–,–,–
COc1c2c(c(C)c3c1C(=O)OC3)OC1(C)CC(O)C34OC(OC)(CC(OC(C)=O)C3(C)C1C2)OC4(C)C (stereo not given),-5.36,inactive,inactive,–,–,–
NC(N)=N/N=C/c1ccccc1Cl,3.67,inactive,inactive,–,–,–
COc1cc(C)c(C(=O)O[C@H]2[C@@H](OC(C)=O)[C@H](n3ccc(=O)[nH]c3=O)O[C@@H]2CO)c(OC)c1,-10.7,inactive,inactive,–,–,–
C[C@]1(O)CC[C@@H]2C(C(=O)O)=CO[C@@H](O[C@@H]3O[C@H](COC(=O)c4ccc(O)cc4)[C@@H](O)[C@H](O)[C@H]3O)[C@@H]21,0.893,inactive,inactive,–,–,–
O=C1NC2CCc3nc4ccccc4c(=O)n3C2=Nc2ccccc21 (stereo not given),-8.93,inactive,inactive,–,–,–
C=CC(=O)N1CCCC(n2nc(-c3ccc(Oc4ccccc4)cc3)c3c(N)ncnc32)C1 (stereo not given),18.8,inactive,inactive,–,–,–
CC(=O)c1cc(C(=O)N[C@@H](C)Cn2ccc(-c3ccc(C#N)c(Cl)c3)n2)[nH]n1,18.3,inactive,inactive,–,–,–
CC(=O)O[C@H]1[C@H](C)[C@@H](O)[C@H]2[C@@H]1C=C(C(=O)O)[C@H]1C[C@@H]3[C@H]([C@H]21)[C@H]1C(=O)O[C@@H]2CC[C@@]3(C)O[C@]1(O)[C@@H]2C,-11.5,inactive,inactive,–,–,–
O=C(CCCCc1ccc2ccccc2c1)C(F)(F)F,4.33,inactive,inactive,–,–,–
COc1cc(O)c(C(=O)CCc2ccc(O)cc2)c(O[C@@H]2O[C@H](CO)[C@@H](O)[C@H](O)[C@H]2O)c1,–,inactive,inactive,7.38 µM (active),–,–
NS(=O)(=O)Nc1ncnc(OCCOc2ncc(Br)cn2)c1-c1ccc(Br)cc1,18.1,inactive,inactive,–,–,–
Cc1nc(N2CCN(C(=O)c3ccco3)CC2)c2c3c(sc2n1)CCCC3,-12.9,inactive,inactive,–,–,–
COc1ccc(C(=O)CC(=O)O)c2c1C=CC(C)(C)O2,23.2,inactive,inactive,–,–,–
C=C(C(=O)O)[C@@H]1CC[C@@]2(C)CCC[C@@](C)(O)[C@@H]2C1,10.7,inactive,inactive,–,–,–
CNC(=O)[C@H]1O[C@@H](n2cnc3c(NCc4ccc(N)c(I)c4)ncnc32)[C@H](O)[C@@H]1O,4.33,–,–,–,0.813% [at 11.2 µM],4.83% [at 11.2 µM]
COc1cccc(C)c1C(=O)O[C@@H]1C[C@H](O[C@H]2[C@H](O)C[C@H](O[C@@H]3CCC[C@H]4[C@H]3C=C[C@@H]3CCCC/C=C/[C@H]5C=C(C(=O)O)[C@@H](C)C[C@@]56OC(=O)C(=C6O)OC(=O)[C@@]34C)O[C@@H]2C)O[C@H](C)[C@H]1O,-5.34,inactive,inactive,–,–,–
C[C@H](NC(=O)C(C)(C)Oc1ccc(C(F)(F)F)cn1)[C@@H](Cc1ccc(Cl)cc1)c1cccc(C#N)c1,5.36,inactive,inactive,–,–,–
CC12CC(O)C(O)C=C1c1cc(O)cc(O)c1C(=O)O2 (stereo not given),-7.63,inactive,inactive,–,–,–
CCOC(=O)Cn1cccc1-c1nc(-c2ccc(OC)cc2)c(-c2ccc(OC)cc2)s1,27.6,inactive,inactive,–,–,–
